A short description of test [1]: yeast TOR pathway RPL19A-GFP modulators, primary screen, cell-based, S. cerevisiae, multiplex flow cytometry (AID 1862; in the data active means percent of DMSO control GFP below about 86%;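 further: lower values mimic rapamycin by blocking the RPL19A rise seen in DMSO cells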). Conditions: S. cerevisiae RPL19A-GFP strain, flow cytometry fluorescence, 3 h; at 10 µM; stronger effect = lower value.
The nature of test [2]: modulators of MEP2-GFP levels in yeast, primary screen, S. cerevisiae, multiplex flow cytometry (AID 1867;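 active means GFP response, as percent of the DMSO control, above the screen-wide mean plus 3 SD, about 139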;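 further: median GFP channel fluorescence of barcode-gated MEP2-GFP cells measured by flow cytometry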). Conditions: S. cerevisiae MEP2-GFP strain, 3 h, at 10 µM, stronger effect = higher value, 100% means same as DMSO wells. In general terms: In flow cytometry, cells or beads pass a laser one at a time.
Test [3] is described as follows: modulators of CIT2-GFP expression in yeast, primary screen, S. cerevisiae, GFP fusion, multiplex flow cytometry (AID 1870;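 active means percent response above a set limit, the screen-wide mean plus 3 SD, cut at about 130% in these data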;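 further: barcoded CIT2-GFP strain pooled with four other GFP strains with rapamycin as positive control; median GFP fluorescence per well over plate mean of DMSO wells so 100% = DMSO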). Conditions: 3 h, at 10 µM, stronger effect = higher value.
Test [4] can be described thus: modulators of LAP4-GFP expression in yeast, primary screen, S. cerevisiae, multiplex flow cytometry (AID 1873). To be noted: 3 h, at 10 µM, stronger effect = higher value.
A short description of test [5]: modulators of AGP1-GFP expression in yeast TOR pathway, primary screen, cell-based, multiplex flow cytometry, S. cerevisiae (AID 1887;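 active means GFP signal above the screen-wide mean plus 3 SD, that is over about 124.5% of the solvent control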;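 further: AGP1-GFP fusion strain of S. cerevisiae within a five-strain barcoded multiplex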). To be noted: 3 h, at 10 µM, stronger effect = higher value.
A short description of test [6]: inhibitors of CD8+ T cell-vesicle binding, pilot screen, LFA-1/ICAM-1 modulator project, MLPCN validation set, flow cytometry (AID 2523;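 active means response below a set limit, under 55% cells CD8-positive and vesicle-bound, and CD8 cells' 90th-percentile brightness under 279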;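 on vesicle binding response: mean PE anti-B7-1 fluorescence of CD8+ cells relative to row control; 100% = QL9-loaded vesicles with DMSO vehicle in the same plate row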). Conditions: 2C mouse CD8+ T cells, at 7 µM, stronger effect = lower value; double positive events: measured here: CD8+/vesicle+ event percentage.
Test [7] addresses Integrin beta-1 (Homo sapiens) + Integrin alpha-4 (Homo sapiens) (UniProt P13612+P05556). As to the kind of experiment: inhibition of HUTS-21 binding to VLA-4, pilot screen, VLA-4 allosteric modulator project, U937 cells, HUTS-21 mAb, flow cytometry, validation set (AID 2674;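 active means inhibition above 50%, about 3 SD of the validation set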;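 further: antibody binding induced by the VLA-4 ligand LDV present at three times its Kd; 0% = LDV ligand with antibody and no compound and 100% = antibody without LDV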). Conditions: HUTS-21 LIBS mAb binding, at 6.7 µM, stronger effect = higher value, binding induced by LDV ligand.
Test [8] is described as follows: superoxide lowering in aged yeast cells, pilot screen, validation compound set (AID 2706;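 active means superoxide response below 65% of plate, a cut near 3 SD across the whole screen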;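 further: yeast exposed to compound for one week at 30 degrees C before staining; 100% = mean of all compound wells on the same plate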). Conditions: S. cerevisiae aging, superoxide DHE fluorescence; at 10 µM, stronger effect = lower value.
Test [9] has as its target Beta-adrenergic receptor kinase 1 (Homo sapiens) (UniProt P25098). The test is described as follows: GRK2 binders displacing RNA aptamer, biochemical, validation, human GRK2, bead flow cytometry (AID 488806;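 active means aptamer binding inhibition above 30%, about 3 SD of noise from non-fluorescent compounds; inactive means inhibition at or below 30%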). Conditions: bead-bound GRK2, FAM-aptamer displacement, at 10 µM, stronger effect = higher value.
Test [10] concerns the target AP-2 complex subunit beta (Homo sapiens) (UniProt P63010). The test is described as follows: inhibitors of arrestin peptide binding to AP2, pilot screen, biochemical, validation set, GST-AP2 beads, flow cytometry (AID 504541;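 active means inhibition above 54%, about 3 SD of non-fluorescent compounds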;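 further: AP2 carries R879A mutation and is captured from E. coli lysate; bead-bound FITC arrestin peptide fluorescence measuring arrestin peptide binding to AP2; 0% = DMSO wells and 100% = excess unlabeled arrestin peptide control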). To be noted: FITC arrestin peptide, at 10 µM, stronger effect = higher value, AP2 beta2 appendage fragment, R879A mutant.
The nature of test [11]: yeast V-ATPase proton transport modulators, S. cerevisiae, pHLuorin, HTS validation (AID 504600; in the data active means response above about 15%;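 further: plate controls were DMSO for no effect and reference compound for full effect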). Conditions: S. cerevisiae pHLuorin cytosolic pH, at 10 µM, stronger effect = higher value.
Test [12] concerns anti-desmoglein-3 scFv antibody binding to human DSG3. The test is described as follows: inhibitors of anti-DSG3 scFv binding to DSG3, pilot screen, biochemical, validation compound set, bead-based, flow cytometry (AID 588368;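 active means binding below the plate cutoff, the plate median minus 3 SD, with a reading above zero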;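 further: signal is the median channel fluorescence of bead-bound GFP antibody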). Conditions: Protein G beads, DSG3-Fc, scFv-GFP binding, at 10 µM, stronger effect = lower value.
The nature of test [13]: inhibitors of fungal efflux pumps CDR1, CDR2, MDR1, pilot screen, validation compound set, multiplex, phenotypic (AID 588506;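 active means efflux inhibition above 0.42, the validation set average plus 4 SD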;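 further: Nile Red retained in cells so higher fluorescence means more efflux inhibition; 0 = negative control wells and 1 = enniatin B 25 µM full block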). Conditions: S. cerevisiae pump-expressing triplex, Nile Red efflux flow cytometry; at 10 µM; stronger effect = higher value; the pumps come from Candida albicans.
The target of test [14] is ATP-binding cassette sub-family B member 6 (Homo sapiens) (UniProt Q9NP58). As to the kind of experiment: ABCB6 transporter inhibitors, pilot screen, K562-ABCB6 cells, flow cytometry, validation set (AID 588550;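 active means inhibition above the screen-wide mean plus 3 SD, about 51%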;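 further: 0% = DMSO wells and 100% = benzethonium chloride 70 µM positive control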). To be noted: K562-ABCB6 porphyrin accumulation, 1 h, at 10 µM, stronger effect = higher value.
Test [15] can be described thus: promoters of myeloid differentiation in arrested cells, primary screen, cell-based, GFP/MAC1 double positive, flow cytometry, validation set (AID 588685;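 active means differentiation response of at least 50%, scaled between solvent and reference control, from cells with both markers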;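 further: compound exposure lasts four days before antibody staining and flow analysis; 0% = DMSO wells and 100% = 5 µM fulvestrant positive control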). Conditions: ER-HoxA9 marrow cells, stronger effect = higher value, normalized: vehicle 0, fulvestrant 100.

Results filed as inconclusive are left out. The source made the active and inactive calls.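 How the source made its calls, unless noted: active means GFP signal, as percent of the solvent control, above the screen mean plus 3 SD, about 149; inconclusive means no reading because the compound's own fluorescence upset strain identification; inactive means the rest.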

AP-2 complex subunit beta (Homo sapiens), sequence (P63010 whole entry, looked up, the tested form may be a part, one chain of several): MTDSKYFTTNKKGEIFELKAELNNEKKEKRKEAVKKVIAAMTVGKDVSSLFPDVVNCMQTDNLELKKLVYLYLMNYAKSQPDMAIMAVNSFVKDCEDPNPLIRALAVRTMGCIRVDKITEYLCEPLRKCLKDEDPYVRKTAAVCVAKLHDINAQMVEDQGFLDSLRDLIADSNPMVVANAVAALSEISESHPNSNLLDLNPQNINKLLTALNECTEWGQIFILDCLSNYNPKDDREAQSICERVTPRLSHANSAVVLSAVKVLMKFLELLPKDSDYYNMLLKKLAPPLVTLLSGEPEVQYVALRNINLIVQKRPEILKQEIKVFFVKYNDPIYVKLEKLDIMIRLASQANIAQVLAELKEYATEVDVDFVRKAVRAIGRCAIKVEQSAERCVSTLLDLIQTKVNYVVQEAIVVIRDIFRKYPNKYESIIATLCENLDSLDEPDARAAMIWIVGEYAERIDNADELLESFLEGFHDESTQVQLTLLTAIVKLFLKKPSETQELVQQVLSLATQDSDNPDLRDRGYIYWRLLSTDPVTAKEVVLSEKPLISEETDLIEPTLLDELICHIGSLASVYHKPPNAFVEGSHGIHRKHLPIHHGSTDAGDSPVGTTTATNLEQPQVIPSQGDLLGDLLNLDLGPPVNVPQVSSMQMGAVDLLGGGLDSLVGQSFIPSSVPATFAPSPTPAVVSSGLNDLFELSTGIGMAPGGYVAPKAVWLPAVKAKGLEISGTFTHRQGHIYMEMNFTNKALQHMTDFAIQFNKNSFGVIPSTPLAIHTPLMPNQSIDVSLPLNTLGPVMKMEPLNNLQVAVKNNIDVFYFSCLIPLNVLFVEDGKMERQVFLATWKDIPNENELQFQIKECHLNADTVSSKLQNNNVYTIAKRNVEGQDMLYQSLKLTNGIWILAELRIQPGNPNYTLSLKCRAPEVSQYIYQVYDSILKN
ATP-binding cassette sub-family B member 6 (Homo sapiens), sequence (Q9NP58 whole entry, looked up): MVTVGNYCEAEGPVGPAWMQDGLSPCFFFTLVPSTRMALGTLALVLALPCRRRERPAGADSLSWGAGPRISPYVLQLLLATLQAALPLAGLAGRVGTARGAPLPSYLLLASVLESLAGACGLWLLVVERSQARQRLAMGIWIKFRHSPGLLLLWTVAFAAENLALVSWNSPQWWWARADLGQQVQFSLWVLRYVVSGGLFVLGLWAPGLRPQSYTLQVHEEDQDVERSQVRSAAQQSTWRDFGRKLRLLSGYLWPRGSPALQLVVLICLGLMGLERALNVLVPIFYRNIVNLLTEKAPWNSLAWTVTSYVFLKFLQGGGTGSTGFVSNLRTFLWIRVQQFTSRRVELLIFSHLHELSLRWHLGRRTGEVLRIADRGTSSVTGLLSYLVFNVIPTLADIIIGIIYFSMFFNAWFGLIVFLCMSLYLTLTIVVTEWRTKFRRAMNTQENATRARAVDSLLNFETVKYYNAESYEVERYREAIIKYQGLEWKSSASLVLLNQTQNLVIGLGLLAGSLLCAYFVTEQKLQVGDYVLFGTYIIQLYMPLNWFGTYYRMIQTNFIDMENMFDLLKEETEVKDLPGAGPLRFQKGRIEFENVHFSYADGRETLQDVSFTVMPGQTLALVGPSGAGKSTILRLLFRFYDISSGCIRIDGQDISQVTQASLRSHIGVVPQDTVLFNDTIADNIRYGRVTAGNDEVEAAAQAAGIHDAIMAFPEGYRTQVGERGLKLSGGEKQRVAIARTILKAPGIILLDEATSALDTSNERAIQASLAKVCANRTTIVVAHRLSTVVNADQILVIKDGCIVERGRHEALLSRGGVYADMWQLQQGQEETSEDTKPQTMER
Beta-adrenergic receptor kinase 1 (Homo sapiens), sequence (P25098 whole entry, looked up): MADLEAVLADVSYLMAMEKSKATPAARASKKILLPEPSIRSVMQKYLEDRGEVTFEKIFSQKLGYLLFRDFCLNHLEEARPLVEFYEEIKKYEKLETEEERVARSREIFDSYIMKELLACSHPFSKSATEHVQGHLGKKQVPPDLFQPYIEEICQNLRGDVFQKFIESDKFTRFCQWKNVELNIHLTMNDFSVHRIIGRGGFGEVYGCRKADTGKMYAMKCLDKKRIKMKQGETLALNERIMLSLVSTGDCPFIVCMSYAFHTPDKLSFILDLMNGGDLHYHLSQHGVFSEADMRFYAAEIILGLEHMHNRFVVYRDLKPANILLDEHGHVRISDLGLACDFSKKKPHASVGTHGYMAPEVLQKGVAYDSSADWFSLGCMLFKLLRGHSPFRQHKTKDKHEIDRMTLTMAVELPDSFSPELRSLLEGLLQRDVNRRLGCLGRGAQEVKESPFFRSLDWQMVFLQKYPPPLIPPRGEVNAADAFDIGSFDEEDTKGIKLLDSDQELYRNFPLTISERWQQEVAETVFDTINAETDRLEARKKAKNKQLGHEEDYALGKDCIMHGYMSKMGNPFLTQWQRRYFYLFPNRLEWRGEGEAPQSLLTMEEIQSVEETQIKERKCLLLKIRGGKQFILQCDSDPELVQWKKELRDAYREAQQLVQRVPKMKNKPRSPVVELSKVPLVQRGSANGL
Integrin beta-1 (Homo sapiens) + Integrin alpha-4 (Homo sapiens), sequence (P05556 whole entry, looked up): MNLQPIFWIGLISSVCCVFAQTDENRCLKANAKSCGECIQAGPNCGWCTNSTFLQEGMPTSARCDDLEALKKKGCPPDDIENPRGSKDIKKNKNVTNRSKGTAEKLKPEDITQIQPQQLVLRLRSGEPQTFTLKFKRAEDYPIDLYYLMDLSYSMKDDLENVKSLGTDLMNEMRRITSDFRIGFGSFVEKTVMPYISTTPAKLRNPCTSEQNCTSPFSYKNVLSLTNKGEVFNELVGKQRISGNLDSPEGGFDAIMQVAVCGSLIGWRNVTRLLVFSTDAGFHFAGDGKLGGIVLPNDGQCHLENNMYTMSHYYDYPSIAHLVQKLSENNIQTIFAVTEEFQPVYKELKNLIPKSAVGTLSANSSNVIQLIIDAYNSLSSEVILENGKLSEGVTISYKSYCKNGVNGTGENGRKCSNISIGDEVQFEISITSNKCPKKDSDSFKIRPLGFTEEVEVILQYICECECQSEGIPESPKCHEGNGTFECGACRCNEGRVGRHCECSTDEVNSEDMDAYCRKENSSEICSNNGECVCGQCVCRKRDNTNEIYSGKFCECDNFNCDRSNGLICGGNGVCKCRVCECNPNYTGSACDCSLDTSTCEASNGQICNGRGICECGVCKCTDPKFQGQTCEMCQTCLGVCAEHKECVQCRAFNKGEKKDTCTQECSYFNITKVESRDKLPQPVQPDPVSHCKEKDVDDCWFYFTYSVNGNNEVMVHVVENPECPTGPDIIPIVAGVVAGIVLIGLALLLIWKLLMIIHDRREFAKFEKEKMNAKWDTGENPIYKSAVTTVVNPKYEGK
Integrin beta-1 (Homo sapiens) + Integrin alpha-4 (Homo sapiens), sequence (P13612 whole entry, looked up): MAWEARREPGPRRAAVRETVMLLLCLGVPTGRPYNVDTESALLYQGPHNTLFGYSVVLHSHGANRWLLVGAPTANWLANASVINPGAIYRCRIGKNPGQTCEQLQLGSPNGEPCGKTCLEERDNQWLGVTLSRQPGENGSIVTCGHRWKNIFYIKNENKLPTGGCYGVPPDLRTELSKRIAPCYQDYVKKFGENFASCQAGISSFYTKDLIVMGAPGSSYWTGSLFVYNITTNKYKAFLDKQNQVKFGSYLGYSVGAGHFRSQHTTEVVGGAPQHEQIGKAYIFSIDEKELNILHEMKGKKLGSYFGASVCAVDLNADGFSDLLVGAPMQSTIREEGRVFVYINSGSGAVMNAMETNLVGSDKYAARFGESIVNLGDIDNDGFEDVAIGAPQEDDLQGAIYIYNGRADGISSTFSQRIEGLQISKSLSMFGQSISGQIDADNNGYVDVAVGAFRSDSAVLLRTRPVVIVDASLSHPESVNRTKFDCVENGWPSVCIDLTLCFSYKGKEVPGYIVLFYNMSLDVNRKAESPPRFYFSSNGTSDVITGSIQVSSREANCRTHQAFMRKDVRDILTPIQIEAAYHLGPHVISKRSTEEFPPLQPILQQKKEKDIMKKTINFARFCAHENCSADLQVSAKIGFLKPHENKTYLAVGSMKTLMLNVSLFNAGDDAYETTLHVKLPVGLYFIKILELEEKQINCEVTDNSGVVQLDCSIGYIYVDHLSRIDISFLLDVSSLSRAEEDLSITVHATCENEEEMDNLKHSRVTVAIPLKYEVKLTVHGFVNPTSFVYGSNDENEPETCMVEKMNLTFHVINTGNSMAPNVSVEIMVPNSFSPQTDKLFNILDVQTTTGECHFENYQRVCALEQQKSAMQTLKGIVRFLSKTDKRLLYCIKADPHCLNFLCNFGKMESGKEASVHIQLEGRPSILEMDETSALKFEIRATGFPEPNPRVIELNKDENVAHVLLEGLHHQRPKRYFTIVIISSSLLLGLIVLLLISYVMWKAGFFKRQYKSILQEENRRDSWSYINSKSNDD

The inhibition is the drop in the measured response relative to a control, in per cent. Regarding `CC(=O)Oc1ccc2occ(/C=N/c3cc(=O)[nH]c(=S)[nH]3)c(=O)c2c1`, the percent of DMSO control GFP in test [1] is 98% (inactive). Also, the GFP response vs DMSO was 102% (inactive) in test [2] and 91.3% (inactive) in [4]. For the same molecule, the percent response of DMSO control in [3] was 96.9% (inactive). The GFP response, % of DMSO in test [5] is 98.5% (inactive). The same molecule gave a double positive events in [6] of 66.1%. Besides, the vesicle binding response in [6] is 181% (inactive). The values for the inhibition in test [7], in test [10] and in test [14] were 7.22% (inactive), 25.5% (inactive) and 10% (inactive), respectively. Also, in test [8], the superoxide response (% of plate) was 90.5% (inactive). Also, the aptamer binding inhibition in test [9] was 1% (inactive). Also, the response in test [11] was -8.27% (inactive). The binding (% of control) in test [12] is 103% (inactive). In addition, the efflux inhibition (fraction of control) in [13] was 0.33 (inactive). In test [15], the differentiation response is 40.2% (inactive).

For the molecule `COc1ccc2oc(=O)c(-c3nc(C)cs3)cc2c1`, the percent of DMSO control GFP in test [1] was 98% (inactive). Moreover, the GFP response vs DMSO in test [2] is 101% (inactive); in test [4] it was 106% (inactive). The percent response of DMSO control in test [3] was 96.9% (inactive). Further, the GFP response, % of DMSO in [5] was 88.2% (inactive). In [6], the double positive events is 54.8%. For the same molecule, in test [6], the vesicle binding response was 204% (inactive). The inhibition was 9.09% (inactive) in [7], -7.03% (inactive) in [10] and 7% (inactive) in test [14]. Besides, in [8], the superoxide response (% of plate) was 89.3% (inactive). In addition, in test [9], the aptamer binding inhibition was 6% (inactive). The response in [11] is -3.63% (inactive). In test [12], the binding (% of control) is 92.6% (inactive). In [13], the efflux inhibition (fraction of control) was -0.05 (inactive). The differentiation response in test [15] was -1.82% (inactive).

On to `CCOc1cc2oc(=O)c3c(c2cc1Cl)CCC3`, for which the percent of DMSO control GFP in test [1] is 104% (inactive). In addition, the figures for the GFP response vs DMSO in test [2] and in test [4] were 99.9% (inactive) and 111% (inactive), respectively. The percent response of DMSO control in test [3] was 102% (inactive). In [5], the GFP response, % of DMSO is 107% (inactive). The same molecule registered a double positive events in test [6] of 51.1%. Further, in [6], the vesicle binding response is 165% (inactive). Moreover, the figures for the inhibition in [7], in test [10] and in [14] were -6.77% (inactive), -15.2% (inactive) and 6% (inactive), respectively. The superoxide response (% of plate) in test [8] is 109% (inactive). Further, the aptamer binding inhibition in [9] was 1% (inactive). Also, the response in test [11] is -4.08% (inactive). The binding (% of control) in test [12] was 103% (inactive). Also, the efflux inhibition (fraction of control) in [13] was -0.05 (inactive). Moreover, the differentiation response in test [15] is -11.5% (inactive).

Consider `O=C(c1ccc(F)cc1)[C@@H]1[C@@H](C(=O)c2ccccc2)[C@@]2(C(=O)Nc3ccccc32)[C@H]2c3ccccc3C=CN12`, for which, in test [1], the percent of DMSO control GFP was 102% (inactive). Besides, the GFP response vs DMSO is 93.8% (inactive) in test [2] and 102% (inactive) in test [4]. For the same molecule, the percent response of DMSO control in test [3] was 106% (inactive). In addition, the GFP response, % of DMSO in test [5] was 102% (inactive). Also, the double positive events in test [6] worked out at 43.2%. The vesicle binding response in test [6] was 172% (inactive). Moreover, the inhibition in test [7] was -183% (inactive); in test [10] it was -24.7% (inactive); in [14], 3% (inactive). Besides, in [8], the superoxide response (% of plate) is 121% (inactive). Further, the aptamer binding inhibition in test [9] was -3% (inactive). For the same molecule, in [11], the response is 2.83% (inactive). In test [12], the binding (% of control) was 100% (inactive). The efflux inhibition (fraction of control) in [13] was 0.03 (inactive). Also, the differentiation response in test [15] is -19.6% (inactive).

For `Cn1c2ccccc2c2cc(/C=C(\NC(=O)c3ccccc3)C(=O)O)ccc21`, in test [1], the percent of DMSO control GFP was 95.6% (inactive). Also, the GFP response vs DMSO in test [2] was 90.8% (inactive); in [4] it was 92.3% (inactive). In test [3], the percent response of DMSO control is 106% (inactive). Moreover, in test [5], the GFP response, % of DMSO is 95.7% (inactive). For the same molecule, the double positive events in [6] came out at 58%. Moreover, in test [6], the vesicle binding response was 107% (inactive). For the same molecule, the inhibition in [7] was -9.57% (inactive); in test [10], -8.15% (inactive); in test [14], 10% (inactive). Further, in [8], the superoxide response (% of plate) was 111% (inactive). For the same molecule, the aptamer binding inhibition in test [9] was 3% (inactive). In addition, the response in test [11] is 1.01% (inactive). In addition, the binding (% of control) in test [12] was 96.5% (inactive). In test [13], the efflux inhibition (fraction of control) is -0.43 (inactive). In addition, in test [15], the differentiation response was -14.7% (inactive).

Source of the values: PubChem BioAssay.
